Screening results deposited in PubChem by National Center for Advancing Translational Sciences (NCATS).
TRPV1 ag = activates the human vanilloid receptor TRPV1; Q8NER1; TRPV1-expressing cells, Fluo-8 calcium influx, agonist mode; activation, % at 8.33 µM; 320,000 compounds, 0.19% hits; in the data active means activation above about 80%; inconclusive means between about 30% and that limit; further: 0% is about no effect
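TRPV1-expressing cells were cultured overnight at 35.5C and loaded with Fluo-8 calcium dye for 40 to 90 min at room temperature. After a 10 s baseline, compound was added and calcium influx was read kinetically for 3 min (ex 480/em 520 nm).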
D1 ag = human D1 receptor agonism. P21728. HEK293 T-REx D1 cells, calcium flux, agonist mode. activation, % at 2 µM. 360,000 compounds, 1% hits. AID 504660; in the data active means activation above about 30%; further: 0% is about no effect
Target sequence (P21728 whole entry, looked up): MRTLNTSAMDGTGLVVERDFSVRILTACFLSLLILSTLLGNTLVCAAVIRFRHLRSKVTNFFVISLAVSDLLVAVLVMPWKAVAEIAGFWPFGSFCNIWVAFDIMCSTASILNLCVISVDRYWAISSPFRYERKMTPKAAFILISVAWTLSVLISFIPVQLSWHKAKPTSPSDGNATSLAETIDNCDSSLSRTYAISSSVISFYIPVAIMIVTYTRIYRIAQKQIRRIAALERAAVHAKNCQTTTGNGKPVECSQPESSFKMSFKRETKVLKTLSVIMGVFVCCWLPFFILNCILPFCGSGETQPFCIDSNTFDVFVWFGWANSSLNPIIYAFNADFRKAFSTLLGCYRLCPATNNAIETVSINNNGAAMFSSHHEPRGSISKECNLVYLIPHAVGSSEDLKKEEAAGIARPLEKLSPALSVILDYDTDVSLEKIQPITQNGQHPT
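Tetracycline-induced HEK293 TREx D1 cells, force-coupled to calcium signalling, were dye-loaded with a no-wash calcium kit. Compound was pin-added after a 10 s baseline. Fluorescence was read kinetically at 1 cycle/s for 180 s, with calcium rises flagged as agonism.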
TRPV1 PAM = enhances activation of the human vanilloid receptor TRPV1; potentiation, % at 8.33 µM; 320,000 compounds, 0.02% hits; TRPV1-expressing cells, Fluo-8 calcium influx, capsaicin EC20 potentiation; in the data active means potentiation above about 80%; inconclusive means between about 30% and that limit; further: 0% is about no effect
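Fluo-8 calcium influx in TRPV1-expressing cells, kinetic read (ex 480/em 520 nm). Compound added and read 3 min for agonist activity, followed by capsaicin at EC20 final and 2 min further read for enhancement.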
D1 potentiator = potentiators of human D1 dopamine receptor; P21728; HEK293 TREx D1 cells, calcium flux, dopamine EC20 potentiation; potentiation, % at 10 µM; 360,000 compounds, 0.036% hits; in the data active means potentiation above about 30%; further: 0% is about no effect
D1 antagonist = blocks dopamine activation of the human D1 receptor | P21728 | HEK293 TREx D1 cells, calcium flux, dopamine EC80; hits give low values | activity change, negative = inhibition, % at 10 µM | 360,000 compounds, 3.2% hits; in the data active means activity change below about -30%; further: on the % scale 0 is the no-effect control and ±100 the full control effect
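Calcium flux readout: force-coupled, inducible Hek293 Trex D1 line, cells induced overnight at 30 C with tetracycline, dye-loaded 30–90 min at RT. Antagonism scored against EC80 dopamine challenge given 180 s after compound.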
An asterisk follows results filed as active; ? = inconclusive; / = no result shown. Hits are enriched below; roughly 4.2% of the tested compounds scored in any of these assays.

SMILES	TRPV1 ag	D1 ag	TRPV1 PAM	D1 potentiator	D1 antagonist
c1ccc2c(c1)[nH]c1cnccc12	-2.2	0.1	3.9	-1.6	16.8
COc1ccc(C[C@@H]2c3cc(O)c(OC)cc3CCN2C)cc1O	-1.8	-0.3	19.4	-11.3	-88.4*
COc1ccc(-n2c(/C=C\c3ccccc3F)nc3ccccc3c2=O)c(OC)c1	/	0.2	/	4.7	7.6
O=C1CC(c2ccc(C(F)(F)F)cc2)c2c(c3ccccc3oc2=O)O1 (stereo not drawn)	/	2.6	/	0.1	0.3
O=c1[nH]c(=S)n(-c2ccc(Br)cc2)c(O)c1C=Nc1ccc(N2CCOCC2)cc1	10.9	27.5	-1.7	5.5	0.7
Cc1ccc(OCC(=O)N2CCN(Cc3ccc4c(c3)OCO4)CC2)cc1C	?	0.7	-3.1	-2.6	0.4
Nc1c(C(=O)Nc2ccc(Br)cc2F)sc2nc3c(cc12)N1CCC3CC1	/	1.0	/	-5.3	-31.7*
NCCc1c[nH]c2ccc(C(N)=O)cc12	1.7	1.6	-12.8	-6.5	34.7
NCCc1c[nH]c2ccc(F)cc12	-2.5	0.8	-0.5	-3.4	-30.2*
Nc1c(C(=O)Nc2ccc(F)c(Cl)c2)sc2nc3c(cc12)N1CCC3CC1	/	3.4	/	-3.6	-0.1
COc1cc2c(cc1O)[C@@H]1Cc3ccc(OC)c(O)c3CN1CC2	-1.5	-1.4	-0.4	-7.2	-90.1*
COc1cccc(C2SCC(=O)Nc3c2c(C)nn3-c2ccc(C)c(Cl)c2)c1OC (stereo not drawn)	/	-0.1	/	-2.9	-6.0
CCCCCc1nc2c(c(=O)c3ccccc3n2C)c(=O)n1C1CCCCCC1	25.1	190.9*	-20.3	7.1	-54.9*
Cc1cc(C)cc(-n2c(O)c(C=Nc3ccc(N4CCOCC4)cc3)c(=O)[nH]c2=S)c1	8.9	35.0*	11.1	-0.1	-3.5
Cc1c2ccncc2c(C)c2c1[nH]c1ccccc12	14.9	32.9*	-10.5	-1.7	-23.7
